Potency and activity (max response) data for 15 molecules are collected here from PubChem BioAssay (NCATS).

Structures are written as SMILES. Values joined by “and” are separate entries in the source; they are usually repeats but may differ in a detail not shown here. Identical values can stand only once. Records with an inconclusive call do not appear. More than one record can exist for a structure, and the calls need not agree. Active and inactive are the calls of the source. Calls follow the shape of the dose curve; as a rule, active = well fitted curve in the direction sought with a large enough effect; inconclusive = small, poorly fitted or top-dose-only effect, or another doubt; inactive = no such curve, though single readings can be large; an effect the other way counts as inactive or inconclusive.

Test [1] in a line: Viability qHTS for spleen associated tyrosine kinase inhibitor (SYKi) naive MV4-11 cells (AID 1963823). Also: nearly all actives have a fitted effect of over 40% in size. In short, it runs like this: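 SYK inhibitor-naive MV4-11 cells, 500 per well, exposed to compounds for 72 hr at 37 C, 5% CO2. Viability read as CellTiter-Glo luminescence after 10 min at room temperature.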
Background: Quantitative high-throughput screening tests each substance at several concentrations.

Test [2] is described as follows: Viability qHTS for spleen associated tyrosine kinase inhibitor (SYKi) drug resistant MV4-11 cells (AID 1963824). Also: nearly all actives have a fitted effect of over 35% in size. In short, it runs like this:
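CellTiter-Glo luminescence, read 10 min after reagent addition, reports viability after a 72 hr compound exposure. Cells are an MV4-11 line made resistant to SYK inhibition, seeded at 500 per well onto compound-containing plates.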

A short description of test [3]: Quantitative highthroughput screen to assess conditional lethalithy of NOMO1 cells grown in RPMI1640 with untreated serum (RPMI+s) (AID 1963876). Also: nearly all actives have a fitted effect of over 35% in size.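 As to Viability: 100% = DMSO wells and 0% = empty wells without cells.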 The gist of the method: (§1)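 Each medium arm—HPLM with 10% dialyzed FBS, or RPMI1640 with 5 mM glucose and 10% untreated or dialyzed FBS—was screened against an 11-point, 3-fold compound titration for 48 h at 37 °C, with CellTiter-Glo luminescence as endpoint.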

The nature of test [4]: Quantitative highthroughput screen to assess conditional lethalithy of P12 Ichikawa cells grown in Human Plasma-Like Medium with dialyzed fetal bovine serum (HPLM+ds) (AID 1963879). Also: nearly all actives have a fitted effect of over 35% in size. As to Viability: series mostly up to about 46 µM. The conditions noted are these: Potency: viability. In short, it runs like this:
as §1

Test [5] is described as follows: Quantitative highthroughput screen to assess conditional lethalithy of P12 Ichikawa cells grown in RPMI1640 with dialyzed fetal bovine serum (RPMI+ds) (AID 1963880). Also: nearly all actives have a fitted effect of over 35% in size.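 As to Viability: 100% = DMSO wells and 0% = empty wells on each plate.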 The conditions noted are these: Potency: P12-Ichikawa viability. In short, it runs like this: as §1
Test [6] is described as follows: Quantitative highthroughput screen to assess conditional lethalithy of P12 Ichikawa cells grown in RPMI1640 with untreated serum (RPMI+s) (AID 1963881). Also: nearly all actives have a fitted effect of over 35% in size.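 As to Viability: series mostly up to about 46 µM; 100% = DMSO wells and 0% = empty wells without cells.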 The conditions noted are these: Potency: viability. In short, it runs like this:
as §1

Test [7] in a line: Cellular viability qHTS for adrenocortical cancer (ACC) cell line SW-13 (AID 1963989). Also: nearly all actives have a fitted effect of over 65% in size.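 As to activity (max response): cells grown in serum-free medium with ITS supplement; % is scaled to controls: 0 for no effect and ±100 for the full control effect.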 The conditions noted are these: SW-13 ACC cells viability, CellTiter-Glo, 48 h; activity (max response): stronger effect = lower value. In short, it runs like this:
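SW-13 cells in ITS-supplemented serum-free DMEM were plated overnight, then exposed for 48 h at 37C to compound titrations (up to 46 uM final). Viability was read by CellTiter-Glo luminescence; four-parameter logistic fits gave IC50 and efficacy.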

A short description of test [8]: Cellular viability qHTS for adrenocortical cancer (ACC) cell line NCI-H295R (AID 1963990). Also: nearly all actives have a fitted effect of over 60% in size. The gist of the method:
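Luminescent ATP read-out (CellTiter-Glo, 20 min RT) after 48 h drug exposure of NCI-H295R cells; a titration up to 46 uM final. Data normalized to doxorubicin (100% inhibition) and DMSO (0%); 4-parameter fit gives IC50, max response.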

Test [9] in a line: Quantitative highthroughput screen to assess conditional lethalithy of SEM cells grown in RPMI1640 with dialyzed fetal bovine serum (RPMI+ds) (AID 1963884). Also: nearly all actives have a fitted effect of over 35% in size.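 As to Viability: series mostly up to about 46 µM; 100% = DMSO control wells and 0% = empty wells without cells.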 The gist of the method: as §1
Test [10] is described as follows: Quantitative highthroughput screen to assess conditional lethalithy of SEM cells grown in RPMI1640 with unreated serum (RPMI+s) (AID 1963883). Also: nearly all actives have a fitted effect of over 35% in size.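 As to Viability: 100% = DMSO wells and 0% = empty wells without cells.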 The gist of the method: as §1
Test [11] is described as follows: Quantitative highthroughput screen to assess conditional lethalithy of SEM cells grown in Human Plasma-Like Medium with dialyzed fetal bovine serum (HPLM+ds) (AID 1963882). Also: nearly all actives have a fitted effect of over 35% in size. In short, it runs like this: as §1
A short description of test [12]: Quantitative highthroughput screen to assess conditional lethalithy of NOMO1 cells grown in RPMI1640 with dialyzed fetal bovine serum (RPMI+ds) (AID 1963877). Also: nearly all actives have a fitted effect of over 30% in size.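 As to Viability: series mostly up to about 46 µM; 100% = DMSO control wells and 0% = empty wells.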 In short, it runs like this: as §1
Test [13] in a line: Quantitative highthroughput screen to assess conditional lethalithy of NOMO1 cells grown in Human Plasma-Like Medium with dialyzed fetal bovine serum (HPLM+ds) (AID 1963878). Also: nearly all actives have a fitted effect of over 35% in size. The gist of the method:
as §1
Potency is read from the fitted curve at half-maximal effect.

Consider `CCCc1cc(=O)[nH]c(=S)[nH]1`, for which the Potency entry in [1], in [2] and in [8] was “inactive” throughout. Besides, the Potency was 9.35 µM (active) in [3], 10.5 µM (active) in test [4], 16.6 µM (active) in test [5] and 14.8 µM (active) in test [6]. In addition, the activity (max response) in [7] was 3.86% (inactive) and 14.9% (inactive).
In the case of `O=C(NCC1CCCCN1)c1cc(OCC(F)(F)F)ccc1OCC(F)(F)F` (centres undefined), the Potency result in test [1], in [2] and in test [9] was “inactive” throughout. The Potency in [3] is 0.332 µM (active); in test [4] it was 1.87 µM (active); in [5], 2.96 µM (active); in test [6] it was 1.66 µM (active). Besides, the activity (max response) in test [7] is -4.23% (inactive).
In the case of `O=C(O)Cn1nnc(-c2cc(N3CCC(Oc4cc(F)ccc4Br)CC3)no2)n1`, the Potency entry in test [1], in test [10], in test [9] and in test [8] was “inactive” throughout. The Potency in test [2] was 0.103 µM (active); in test [3], 1.05 µM (active); in test [4] it was 9.35 µM (active); in [5], 11.8 µM (active); in test [6], 9.35 µM (active).
Take `NC1(Cc2ccc(Cl)cc2)CCN(c2ncnc3[nH]ccc23)CC1`: the Potency was 3.72 µM (active) in test [1]; 5.25 µM (active) in test [2]; 10.5 µM (active) in test [3]; 6.62 µM (active) in [11]; 5.26 µM (active) in test [10]; 7.43 µM (active) in [9]. The Potency in [8] is 20 µM (active).
Turning to `CNC(=O)Nc1ccc(-c2nc(N3CC4CCC(C3)O4)c3cnn(C4CCC5(CC4)OCCO5)c3n2)cc1`, the Potency in test [1] was 0.0742 µM (active); in test [2], 0.166 µM (active); in [3], 0.059 µM (active); in test [10] it was 0.0418 µM (active); in [8], 0.282 µM (active).
In the case of `Cc1cn(-c2cc(NC(=O)c3ccc(C)c(Nc4nccc(-c5cccnc5)n4)c3)cc(C(F)(F)F)c2)cn1`, the Potency entry is “inactive and 2.35 µM (active)” in [1]; “inactive and 4.68 µM (active)” in test [2]; 0.935 µM (active) in [3]; 0.935 µM (active) in test [4]; 1.05 µM (active) in test [5]; 1.32 µM (active) in test [6]. Further, in test [8], the Potency result is “inactive”.
For `C=CC(=O)Nc1cccc(Oc2nc(Nc3ccc(N4CCN(C)CC4)cc3OC)ncc2Cl)c1`, the Potency in [1] was 1.64 µM (active) and 1.66 µM (active); in test [2], 2.06 µM (active) and 2.95 µM (active); in test [10], 3.72 µM (active); in [7], 8.91 µM (active); in test [8], 8.91 µM (active). In test [3], the Potency result was “inactive”.
As to `CCn1nnc2c(N3CCOCC3)nc(-c3ccc(NC(=O)Nc4ccc(C(=O)N5CCN(C)CC5)cc4)cc3)nc21`, the Potency in test [1] is 20.6 nM (active) and 46.8 nM (active); in [2] it was 29.1 nM (active) and 46.8 nM (active). The Potency result in test [3] and in test [8] was “inactive” each time.
`CCCCCNC(=O)N1CCC(CN(Cc2ccc(Cl)cc2)Cc2ccc([N+](=O)[O-])s2)C1` (centres undefined): the Potency was 20.9 µM (active) in [1], 13.2 µM (active) in test [2] and 28.2 µM (active) in test [8]. For the same molecule, the Potency entry in test [3], in test [4] and in test [5] was “inactive” each time.
As for `NC(=O)c1noc([C@H](CCCC2CCCCC2)CC(=O)NO)n1`, the Potency in [1] is 8.2 µM (active); in test [2], 4.17 µM (active); in test [12], 23.5 µM (active); in [13] it was 18.7 µM (active); in test [4] it was 23.5 µM (active); in [5], 18.7 µM (active). Besides, the Potency in test [6] is 18.7 µM (active); in test [11] it was 18.7 µM (active); in test [10] it was 16.6 µM (active); in test [9], 18.7 µM (active).
For the molecule `c1cncc(CN2CCC(n3ncc4c(N5CCOCC5)nc(-c5ccc6[nH]ccc6c5)nc43)CC2)c1`, the Potency in test [1] is 1.03 µM (active) and 1.32 µM (active); in [2], 1.84 µM (active) and 1.86 µM (active); in test [3], 16.6 µM (active); in test [5], 13.2 µM (active); in test [6] it was 13.2 µM (active); in test [9], 14.8 µM (active). The Potency in [8] is 3.55 µM (active).
`NC(=O)N1CCC(CC(=O)N2CCC([C@H]3c4ncc(Br)cc4CCc4cc(Cl)cc(Br)c43)CC2)CC1`: the Potency in test [1] is 5.9 µM (active); in test [2], 4.17 µM (active). For the same molecule, the Potency entry in [12] was “inactive”.
Regarding `CS(=O)(=O)CCNCc1ccc(-c2ccc3ncnc(Nc4ccc(OCc5cccc(F)c5)c(Cl)c4)c3c2)o1`, the Potency in test [1] was 20.6 µM (active) and 14.8 µM (active); in test [2], 16.8 µM (active) and 8.2 µM (active) and 11.8 µM (active); in test [3], 18.7 µM (active); in [5], 18.7 µM (active); in test [6] it was 18.7 µM (active); in test [9], 23.5 µM (active). In addition, the Potency in [8] was 23.1 µM (active) and 17.8 µM (active). In test [4], the Potency result is “inactive”.
As to `CCOC(=O)C1=C(C)NC2=C(C(=O)CC(C)(C)C2)C1c1ccc(-c2ccccc2)cc1` (centres undefined), the Potency was 23.5 µM (active) in [1]; 18.4 µM (active) and 18.6 µM (active) in test [2]; 18.7 µM (active) in test [11]; 10 µM (active) in [8]. Besides, the Potency result in [3], in [4], in test [5] and in test [6] was “inactive” in each case. Besides, in test [7], the activity (max response) was -12.6% (inactive).
Regarding `Nc1ccc(C(=O)Nc2cccc(-c3nc(N4CCOCC4)c4oc5ncccc5c4n3)c2)cn1`, the Potency is 10.3 µM (active) in test [1]; 3.66 µM (active) in [2]; 20.9 µM (active) in test [11]; 18.7 µM (active) in [10]; 20.9 µM (active) in test [9]. Further, the Potency result in test [3] is “inactive”. The activity (max response) in test [7] was -13.4% (inactive).
